From ChEMBL document CHEMBL1961873, “Compounds: GSK PKIS; Assays: Nanosyn kinase panel” (2012) come the findings set out here.

Experiment [1] addresses RAC-alpha serine/threonine-protein kinase (Homo sapiens) (UniProt P31749). Particulars: at 0.1 µM.
Experiment [2] shares this target. Particulars: at 1 µM.
For experiment [3], the target named is RAC-beta serine/threonine-protein kinase (Homo sapiens) (UniProt P31751). Conditions: at 0.1 µM.
Experiment [4] has the same target. Particulars: at 1 µM.
Experiment [5] has as its target RAC-gamma serine/threonine-protein kinase (Homo sapiens) (UniProt Q9Y243). Conditions: at 0.1 µM.
Experiment [6] shares this target. Particulars: at 1 µM.
Experiment [7] addresses G protein-coupled receptor kinase 6 (Homo sapiens) (UniProt P43250). Conditions: at 0.1 µM.
For experiment [8] the target is unchanged. Conditions: at 1 µM.
Experiment [9] concerns the target T1, Rhodopsin kinase GRK7 (Homo sapiens) (UniProt Q8WTQ7).
T1 sequence (whole entry): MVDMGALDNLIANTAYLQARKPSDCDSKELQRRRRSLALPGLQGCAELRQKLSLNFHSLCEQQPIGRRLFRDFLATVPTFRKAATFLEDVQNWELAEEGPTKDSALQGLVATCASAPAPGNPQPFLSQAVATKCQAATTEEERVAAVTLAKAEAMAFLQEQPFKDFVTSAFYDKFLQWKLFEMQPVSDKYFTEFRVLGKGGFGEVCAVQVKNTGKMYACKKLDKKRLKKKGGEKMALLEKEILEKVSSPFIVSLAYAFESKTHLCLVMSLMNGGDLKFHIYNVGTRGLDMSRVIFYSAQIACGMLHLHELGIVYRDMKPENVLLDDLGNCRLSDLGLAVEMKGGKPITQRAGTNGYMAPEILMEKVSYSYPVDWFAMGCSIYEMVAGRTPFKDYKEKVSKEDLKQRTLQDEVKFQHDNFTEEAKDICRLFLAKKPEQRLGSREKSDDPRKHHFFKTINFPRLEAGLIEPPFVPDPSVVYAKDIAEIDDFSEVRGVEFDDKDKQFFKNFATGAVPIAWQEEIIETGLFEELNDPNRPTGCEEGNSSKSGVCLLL
Conditions: at 0.1 µM.

Experiment [10] has as its target T1, Rhodopsin kinase GRK7 (Homo sapiens). Conditions: at 1 µM.

Chain of G protein-coupled receptor kinase 6 (Homo sapiens) (P43250 whole entry, looked up): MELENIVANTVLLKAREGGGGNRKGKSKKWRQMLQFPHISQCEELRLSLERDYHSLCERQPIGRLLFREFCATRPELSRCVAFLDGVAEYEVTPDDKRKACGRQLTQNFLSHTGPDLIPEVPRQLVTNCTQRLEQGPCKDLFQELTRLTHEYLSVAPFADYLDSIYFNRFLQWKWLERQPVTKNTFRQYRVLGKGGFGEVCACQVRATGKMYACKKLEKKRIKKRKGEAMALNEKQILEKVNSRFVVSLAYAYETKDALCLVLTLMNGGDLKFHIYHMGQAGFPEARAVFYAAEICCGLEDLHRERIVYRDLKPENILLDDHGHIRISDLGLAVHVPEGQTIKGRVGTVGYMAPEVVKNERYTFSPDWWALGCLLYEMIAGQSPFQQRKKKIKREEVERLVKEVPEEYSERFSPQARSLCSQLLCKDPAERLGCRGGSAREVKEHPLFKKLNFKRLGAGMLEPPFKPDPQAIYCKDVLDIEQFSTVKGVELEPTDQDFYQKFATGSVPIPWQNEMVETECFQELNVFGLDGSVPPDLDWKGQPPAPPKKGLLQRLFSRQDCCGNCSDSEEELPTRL
Chain of RAC-beta serine/threonine-protein kinase (Homo sapiens) (P31751 whole entry): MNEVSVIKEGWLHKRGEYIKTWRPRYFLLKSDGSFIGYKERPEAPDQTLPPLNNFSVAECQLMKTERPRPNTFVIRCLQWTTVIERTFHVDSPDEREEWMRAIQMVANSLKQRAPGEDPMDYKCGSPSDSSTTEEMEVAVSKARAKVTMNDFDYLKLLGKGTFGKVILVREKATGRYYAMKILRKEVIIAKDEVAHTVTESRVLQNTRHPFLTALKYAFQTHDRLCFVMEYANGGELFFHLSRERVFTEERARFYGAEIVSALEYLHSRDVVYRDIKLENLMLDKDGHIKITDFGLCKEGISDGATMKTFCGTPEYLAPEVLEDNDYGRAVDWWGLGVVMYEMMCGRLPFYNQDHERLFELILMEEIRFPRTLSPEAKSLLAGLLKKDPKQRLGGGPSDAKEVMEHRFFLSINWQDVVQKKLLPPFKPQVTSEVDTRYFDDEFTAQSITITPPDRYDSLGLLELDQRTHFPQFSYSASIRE
Chain of RAC-alpha serine/threonine-protein kinase (Homo sapiens) (P31749 whole entry): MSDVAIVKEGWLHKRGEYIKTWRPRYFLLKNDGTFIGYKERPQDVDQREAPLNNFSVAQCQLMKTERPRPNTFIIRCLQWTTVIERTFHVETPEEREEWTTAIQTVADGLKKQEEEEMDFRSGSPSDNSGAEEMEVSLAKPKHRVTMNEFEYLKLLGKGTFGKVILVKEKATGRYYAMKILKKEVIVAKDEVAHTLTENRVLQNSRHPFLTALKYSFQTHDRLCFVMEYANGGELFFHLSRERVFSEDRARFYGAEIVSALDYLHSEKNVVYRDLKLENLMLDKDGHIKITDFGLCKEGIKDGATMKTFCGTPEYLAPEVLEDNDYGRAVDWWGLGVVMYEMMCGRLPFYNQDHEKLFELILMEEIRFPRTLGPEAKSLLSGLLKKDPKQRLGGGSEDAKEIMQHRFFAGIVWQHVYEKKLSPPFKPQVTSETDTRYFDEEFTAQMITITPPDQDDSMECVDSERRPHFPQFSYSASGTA
Chain of RAC-gamma serine/threonine-protein kinase (Homo sapiens) (Q9Y243 whole entry): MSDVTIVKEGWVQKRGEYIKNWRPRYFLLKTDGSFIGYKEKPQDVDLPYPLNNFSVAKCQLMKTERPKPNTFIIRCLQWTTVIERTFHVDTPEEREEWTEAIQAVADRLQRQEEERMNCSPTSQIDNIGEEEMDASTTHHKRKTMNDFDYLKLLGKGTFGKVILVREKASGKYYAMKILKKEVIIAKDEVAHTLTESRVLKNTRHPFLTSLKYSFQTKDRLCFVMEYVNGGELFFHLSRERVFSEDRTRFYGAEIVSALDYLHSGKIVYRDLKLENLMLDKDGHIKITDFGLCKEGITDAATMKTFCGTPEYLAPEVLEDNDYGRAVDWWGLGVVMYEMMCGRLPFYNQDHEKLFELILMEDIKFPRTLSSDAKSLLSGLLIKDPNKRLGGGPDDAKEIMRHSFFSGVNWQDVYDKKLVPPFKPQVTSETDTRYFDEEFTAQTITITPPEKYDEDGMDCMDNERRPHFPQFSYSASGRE

As a reminder, the inhibition is the relative decrease from the control value, in per cent. Regarding `COc1ccc2ncnc(Nc3ccc(OCc4ccccc4)cc3)c2c1`, the inhibition in experiment [1] was 0.35%; in experiment [2], -0.14%; in [3], 0.26%; in [4], 0.34%; in experiment [5] it was 0.84%; in experiment [6] it was 1.52%. Moreover, the inhibition in experiment [7] stood at 1.69%; in experiment [8], 5.27%; in experiment [9], 2.31%; in experiment [10], 6.57%.

For `CN(c1ccc(NC(=O)Nc2ccc(OC(F)(F)F)cc2)cc1)c1ccnc(Nc2cccc(S(N)(=O)=O)c2)n1`, the inhibition in experiment [1] is 0.77%; in [2], 0.88%; in [3], 0.51%; in experiment [4] it was 1.22%; in [5], 0.16%; in [6], 2.79%. Moreover, the inhibition is -5.14% in experiment [7], -2.97% in experiment [8], 3.47% in [9] and -1.66% in experiment [10].

On to `C[C@@H](Oc1cc(-n2cnc3ccc(OC[C@@H](O)CO)cc32)sc1C(N)=O)c1ccccc1Cl`, for which the inhibition in [1] was -0.94%; in [2], -0.9%; in experiment [3], -0.48%; in [4], -0.32%; in experiment [5] it was 0.07%; in experiment [6] it was -0.44%. The inhibition in [7] is 1.08%; in experiment [8], 4.23%; in experiment [9] it was -4.63%; in experiment [10] it was 3.37%.

As to `NS(=O)(=O)c1ccc(-c2cc3ccncc3cc2OCc2ccccc2)cc1`, the inhibition was 0.08% in experiment [1]; 0.83% in experiment [2]; 1.46% in experiment [3]; 1.66% in experiment [4]; 0.51% in experiment [5]; 2.2% in [6]. Also, the inhibition in experiment [7] stood at 2.02%; in experiment [8], 8.2%; in experiment [9], 1.52%; in experiment [10] it was 6.27%.

As to `CCS(=O)(=O)c1ccc(OC)c(Nc2ncc(-c3cccc(OC)c3)o2)c1`, the inhibition is 0.36% in experiment [1]; 0.85% in experiment [2]; 1.41% in experiment [3]; 0.82% in experiment [4]; 1.04% in experiment [5]; -0.57% in experiment [6]. For the same compound, the inhibition in experiment [7] was -1.06%; in experiment [8] it was -5%; in experiment [9], -0.18%; in experiment [10] it was -8.47%.

For the compound `O=C1Nc2ccccc2/C1=C/Nc1ccc2[nH]c(=O)[nH]c2c1`, the inhibition was 0.44% in experiment [1]; 0.45% in experiment [2]; 1.75% in experiment [3]; 2.21% in experiment [4]; 1% in [5]; 1.86% in experiment [6]. Also, the inhibition in [7] amounted to 8.17%; in experiment [8], 23.7%; in experiment [9] it was 4.17%; in [10] it was 15.9%.

As to `Oc1cccc(-c2nc(-c3ccccc3)[nH]c2-c2ccncc2)c1`, the inhibition in [1] is -0.1%; in [2] it was 1.39%; in experiment [3], 2.18%; in [4], 2.47%; in experiment [5], 0.82%; in experiment [6], 3.85%. Besides, the inhibition was 6.53% in experiment [7], 4.9% in [8], 1.3% in [9] and -0.71% in experiment [10].

As for `COc1cccc(-n2ncc3c(N/N=C/c4ccc(S(C)(=O)=O)cc4)ncnc32)c1`, the inhibition is -3.17% in experiment [1]; -2.91% in experiment [2]; -3.17% in experiment [3]; -2.73% in [4]; -8.29% in [5]; -3.66% in experiment [6]. The inhibition was 1.17% in experiment [7], -1.78% in experiment [8], -0.35% in experiment [9] and 0.56% in experiment [10].

With `COC(=O)c1cncc(/C=C/c2c(C)cc(O)cc2C)c1`, the inhibition in experiment [1] turned out to be 1.01%; in experiment [2], 0.52%; in [3], 1.09%; in experiment [4], 1.16%; in experiment [5], 1.47%; in experiment [6], 1.17%. In addition, the inhibition was found to be 7.47% in [7], 9.38% in experiment [8], 3.31% in experiment [9] and 3.95% in experiment [10].

Consider `COc1cccc(-n2nc(C)c3c(N/N=C(\C)c4ccncc4)ncnc32)c1`, for which the inhibition in [1] is -0.15%; in experiment [2], -0.16%; in experiment [3], -0.34%; in experiment [4], 0.3%; in experiment [5], -0.78%; in experiment [6], 3.59%. Also, the inhibition in experiment [7] amounted to 0.75%; in [8] it was 1.13%; in [9], 3.79%; in experiment [10], 0.01%.

As for `Cc1ccc(NC(=O)CC2CC2)cc1-c1ccc(C(=O)NCC2CC2)cc1`, the inhibition in experiment [1] was 0.17%; in [2] it was 0.7%; in experiment [3] it was 1.47%; in experiment [4] it was 1.58%; in experiment [5], 1.47%; in experiment [6], 1.65%. In addition, the inhibition is 2.05% in experiment [7], 6.65% in experiment [8], 0.94% in experiment [9] and 0.75% in experiment [10].

As for `CN(C)c1cc2c(Nc3ccc4c(cnn4Cc4ccccc4)c3)ncnc2cn1`, the inhibition in experiment [1] was 0.51%; in experiment [2], 0.62%; in experiment [3], 2.07%; in experiment [4], 1.16%; in [5], 0.46%; in [6] it was 1.23%. For the same compound, the inhibition was determined as 3.25% in experiment [7], 3.36% in experiment [8], 2.54% in [9] and 3.15% in experiment [10].

In the case of `CCS(=O)(=O)c1ccc(OC)c(Nc2nccc(N(C)c3ccc4c(C)n[nH]c4c3)n2)c1`, the inhibition came to 1.44% in [1]; 1.19% in experiment [2]; 1.01% in experiment [3]; 2.53% in experiment [4]; 0.55% in experiment [5]; 2.78% in experiment [6]. Further, the inhibition in experiment [7] is -0.58%; in experiment [8], 1.67%; in experiment [9] it was 9.6%; in experiment [10] it was 1.83%.

`NS(=O)(=O)c1ccc(N/N=C2\C(=O)Nc3ccc(Cl)cc32)cc1`: the inhibition turned out to be 1.17% in experiment [1]; 1.19% in experiment [2]; 3.01% in experiment [3]; 2.43% in [4]; 1.79% in experiment [5]; 1.82% in experiment [6]. For the same compound, the inhibition in experiment [7] was found to be 4.41%; in experiment [8], 8.19%; in experiment [9] it was 2.49%; in [10] it was 2.98%.
